# Inconclusive results are not listed. For part of these data: Results with a measured potency or affinity are listed apart. Active and inactive are the calls of the source.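 The calls were made as follows, unless noted: active = fitted half-maximal concentration within 10 nM to 100 µM, steepness 0.5 to 2, significant signal drop, low assay interference; inactive = the rest.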
# How the values were obtained:
# [1] = target: Cell division control protein 42 homolog (Homo sapiens) (UniProt P60953); test: activated mutant Cdc42 GTP-binding inhibitors, dose response, biochemical, multiplex bead flow cytometry, Bodipy-FL-GTP (AID 1333;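 active = fitted half-maximal concentration within the tested dose range, moderate curve steepness, a statistically real signal drop, and little compound fluorescence or tag-binding interference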)
# [2] = target: Cell division control protein 42 homolog (Homo sapiens) (UniProt P60953); test: wildtype Cdc42 GTP-binding inhibitors, dose response, biochemical, multiplex bead flow cytometry, Bodipy-FL-GTP (AID 1334;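 active = fitted half-maximal concentration within the tested range, moderate curve steepness, significant signal drop, and little compound fluorescence or bead-linkage interference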); details: bead-based flow cytometry, Bodipy-FL-GTP binding to GST-Cdc42; at 100 µM (top of the series) unless noted
# [3] = target: GTPase HRas (Homo sapiens) (UniProt P01112); test: inhibitors of GTP binding to wildtype Ras, dose response, biochemical, multiplex bead flow cytometry (AID 1335); details: bead-based flow cytometry, Bodipy-GTP binding to GST-Ras; at 100 µM (top of the series) unless noted
# [4] = system: Ras-related protein Rab-7a (dog), GTP binding; test: Rab7 GTP binding inhibitors, potency, dose response, biochemical, wildtype, multiplex bead flow cytometry (AID 1336; call rule not given here)
# [5] = target: Ras-related C3 botulinum toxin substrate 1 (Homo sapiens) (UniProt P63000); test: wildtype Rac1 GTP binding inhibitors, dose response, biochemical, multiplex bead flow cytometry (AID 1340;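 active = dose curve with midpoint inside tested range, moderate steepness, plateau gap beyond fit error, low compound glow and bead-link interference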); details: GST-Rac1 beads, Bodipy-FL-GTP binding; at 100 µM (top of the series) unless noted
# [6] = target: GTPase HRas (Homo sapiens) (UniProt P01112); test: activated Ras mutant GTP binding inhibitors, dose response, biochemical, multiplex bead flow cytometry (AID 1341;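 active = dose-response curve with midpoint inside the tested range, moderate steepness, significant amplitude and little compound fluorescence or bead-attachment interference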;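 also: GST-tagged constitutively activated Ras mutant immobilized on beads and multiplexed with other GTPases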)
# [7] = yeast TOR pathway RPL19A-GFP modulators, primary screen, cell-based, S. cerevisiae, multiplex flow cytometry (AID 1862; in the data active = percent of DMSO control GFP below about 86%;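 also: lower values mimic rapamycin by blocking the RPL19A rise seen in DMSO cells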); details: S. cerevisiae RPL19A-GFP strain, flow cytometry fluorescence, 3 h; at 10 µM; stronger effect = lower value
# [8] = modulators of MEP2-GFP levels in yeast, primary screen, S. cerevisiae, multiplex flow cytometry (AID 1867;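 active = GFP response, as percent of the DMSO control, above the screen-wide mean plus 3 SD, about 139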;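 also: median GFP channel fluorescence of barcode-gated MEP2-GFP cells measured by flow cytometry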); details: S. cerevisiae MEP2-GFP strain, 3 h, at 10 µM, stronger effect = higher value, 100% means same as DMSO wells
# [9] = modulators of CIT2-GFP expression in yeast, primary screen, S. cerevisiae, GFP fusion, multiplex flow cytometry (AID 1870;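 active = percent response above a set limit, the screen-wide mean plus 3 SD, cut at about 130% in these data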;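 also: barcoded CIT2-GFP strain pooled with four other GFP strains with rapamycin as positive control; median GFP fluorescence per well over plate mean of DMSO wells so 100% = DMSO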); details: 3 h, at 10 µM, stronger effect = higher value
# [10] = modulators of LAP4-GFP expression in yeast, primary screen, S. cerevisiae, multiplex flow cytometry (AID 1873;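 active = GFP signal, as percent of the solvent control, above the screen mean plus 3 SD, about 149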); details: 3 h, at 10 µM, stronger effect = higher value
# [11] = modulators of AGP1-GFP expression in yeast TOR pathway, primary screen, cell-based, multiplex flow cytometry, S. cerevisiae (AID 1887;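 active = GFP signal above the screen-wide mean plus 3 SD, that is over about 124.5% of the solvent control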;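 also: AGP1-GFP fusion strain of S. cerevisiae within a five-strain barcoded multiplex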); details: 3 h, at 10 µM, stronger effect = higher value
# [12] = inhibitors of CD8+ T cell-vesicle binding, pilot screen, LFA-1/ICAM-1 modulator project, MLPCN validation set, flow cytometry (AID 2523;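 active = response below a set limit, under 55% cells CD8-positive and vesicle-bound, and CD8 cells' 90th-percentile brightness under 279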;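 as to vesicle binding response: mean PE anti-B7-1 fluorescence of CD8+ cells relative to row control; 100% = QL9-loaded vesicles with DMSO vehicle in the same plate row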); details: 2C mouse CD8+ T cells, at 7 µM, stronger effect = lower value; double positive events: measured here: CD8+/vesicle+ event percentage
# [13] = target: Integrin beta-1 (Homo sapiens) + Integrin alpha-4 (Homo sapiens) (UniProt P13612+P05556); test: inhibition of HUTS-21 binding to VLA-4, pilot screen, VLA-4 allosteric modulator project, U937 cells, HUTS-21 mAb, flow cytometry, validation set (AID 2674;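 active = inhibition above 50%, about 3 SD of the validation set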;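 also: antibody binding induced by the VLA-4 ligand LDV present at three times its Kd; 0% = LDV ligand with antibody and no compound and 100% = antibody without LDV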); details: HUTS-21 LIBS mAb binding, at 6.7 µM, stronger effect = higher value, binding induced by LDV ligand
# [14] = superoxide lowering in aged yeast cells, pilot screen, validation compound set (AID 2706;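 active = superoxide response below 65% of plate, a cut near 3 SD across the whole screen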;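 also: yeast exposed to compound for one week at 30 degrees C before staining; 100% = mean of all compound wells on the same plate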); details: S. cerevisiae aging, superoxide DHE fluorescence; at 10 µM; stronger effect = lower value
# [15] = target: Beta-adrenergic receptor kinase 1 (Homo sapiens) (UniProt P25098); test: GRK2 binders displacing RNA aptamer, biochemical, validation, human GRK2, bead flow cytometry (AID 488806;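 active = aptamer binding inhibition above 30%, about 3 SD of noise from non-fluorescent compounds; inactive = inhibition at or below 30%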); details: bead-bound GRK2, FAM-aptamer displacement, at 10 µM, stronger effect = higher value
# [16] = target: Beta-2 adrenergic receptor (Homo sapiens) (UniProt P07550); test: beta2AR agonists driving receptor internalization, pilot screen, cell-based, FAP fluorogen, flow cytometry, validation set (AID 504459;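 active = percent response above 42, roughly 3 SD of non-fluorescent test compounds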;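 also: agonist-driven loss of surface beta2AR via internalization measured by FAP dye flow cytometry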); details: Am2.2-beta2AR cells, FAP surface receptor flow cytometry; at 10 µM; stronger effect = higher value
# [17] = target: AP-2 complex subunit beta (Homo sapiens) (UniProt P63010); test: inhibitors of arrestin peptide binding to AP2, pilot screen, biochemical, validation set, GST-AP2 beads, flow cytometry (AID 504541;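 active = inhibition above 54%, about 3 SD of non-fluorescent compounds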;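 also: AP2 carries R879A mutation and is captured from E. coli lysate; bead-bound FITC arrestin peptide fluorescence measuring arrestin peptide binding to AP2; 0% = DMSO wells and 100% = excess unlabeled arrestin peptide control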); details: FITC arrestin peptide, at 10 µM, stronger effect = higher value, AP2 beta2 appendage fragment, R879A mutant
# [18] = yeast V-ATPase proton transport modulators, S. cerevisiae, pHLuorin, HTS validation (AID 504600; in the data active = response above about 15%;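 also: plate controls were DMSO for no effect and reference compound for full effect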); details: S. cerevisiae pHLuorin cytosolic pH, at 10 µM, stronger effect = higher value
# [19] = system: anti-desmoglein-3 scFv antibody binding to human DSG3; test: inhibitors of anti-DSG3 scFv binding to DSG3, pilot screen, biochemical, validation compound set, bead-based, flow cytometry (AID 588368;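 active = binding below the plate cutoff, the plate median minus 3 SD, with a reading above zero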;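 also: signal is the median channel fluorescence of bead-bound GFP antibody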); details: Protein G beads, DSG3-Fc, scFv-GFP binding, at 10 µM, stronger effect = lower value
# [20] = inhibitors of fungal efflux pumps CDR1, CDR2, MDR1, pilot screen, validation compound set, multiplex, phenotypic (AID 588506;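 active = efflux inhibition above 0.42, the validation set average plus 4 SD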;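 also: Nile Red retained in cells so higher fluorescence means more efflux inhibition; 0 = negative control wells and 1 = enniatin B 25 µM full block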); details: S. cerevisiae pump-expressing triplex, Nile Red efflux flow cytometry; at 10 µM; stronger effect = higher value; the pumps come from Candida albicans
# [21] = target: ATP-binding cassette sub-family B member 6 (Homo sapiens) (UniProt Q9NP58); test: ABCB6 transporter inhibitors, pilot screen, K562-ABCB6 cells, flow cytometry, validation set (AID 588550;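 active = inhibition above the screen-wide mean plus 3 SD, about 51%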;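 also: 0% = DMSO wells and 100% = benzethonium chloride 70 µM positive control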); details: K562-ABCB6 porphyrin accumulation, 1 h, at 10 µM, stronger effect = higher value
# [22] = promoters of myeloid differentiation in arrested cells, primary screen, cell-based, GFP/MAC1 double positive, flow cytometry, validation set (AID 588685;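 active = differentiation response of at least 50%, scaled between solvent and reference control, from cells with both markers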;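 also: compound exposure lasts four days before antibody staining and flow analysis; 0% = DMSO wells and 100% = 5 µM fulvestrant positive control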); details: ER-HoxA9 marrow cells, stronger effect = higher value, normalized: vehicle 0, fulvestrant 100
# [23] = RPL19A-GFP modulators, yeast TOR pathway, confirmation, cell-based, S. cerevisiae, flow cytometry, cherry picks, mother/daughter gates (AID 2270;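 active = GFP response below 50% of the DMSO control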); details: S. cerevisiae RPL19A-GFP strain, 3 h, at 10 µM, stronger effect = lower value, 100 = same GFP as DMSO wells
# [24] = LAP4-GFP expression modulators in yeast, confirmation, cell-based, cherry picks, flow cytometry, mother/daughter gates (AID 2271;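 active = GFP response above 150% of the DMSO control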;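 also: ratio of sample to DMSO plate mean so 100% equals DMSO level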); details: S. cerevisiae LAP4-GFP strain, 3 h, at 10 µM, stronger effect = higher value, 100 means same as DMSO control
# [25] = modulators of MEP2-GFP levels in yeast, confirmation, S. cerevisiae, flow cytometry GFP, cherry picks (AID 2272;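 active = GFP response above 150% of the DMSO control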;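 also: ratio of well signal to plate DMSO mean so 100% equals DMSO level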); details: S. cerevisiae MEP2-GFP strain, 3 h, at 10 µM, stronger effect = higher value
# [26] = AGP1-GFP expression modulators, hit retest, confirmation, cell-based, flow cytometry, S. cerevisiae, cherry picks (AID 2273;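 active = GFP response above 150% of the DMSO level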;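 also: median GFP channel fluorescence over the whole cell population gate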); details: S. cerevisiae AGP1-GFP strain, 3 h, at 10 µM
# [27] = modulators of CIT2-GFP expression in yeast, confirmation, S. cerevisiae, GFP fusion, cherry picks, mother/daughter gates (AID 2274;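 active = GFP response above 150% of the DMSO level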); details: S. cerevisiae CIT2-GFP strain, flow cytometry, 3 h, at 10 µM, stronger effect = higher value
# [28] = measured here: daughter cell gate
# [29] = measured here: mother cell gate
# Chain of Cell division control protein 42 homolog (Homo sapiens) (P60953 whole entry, looked up): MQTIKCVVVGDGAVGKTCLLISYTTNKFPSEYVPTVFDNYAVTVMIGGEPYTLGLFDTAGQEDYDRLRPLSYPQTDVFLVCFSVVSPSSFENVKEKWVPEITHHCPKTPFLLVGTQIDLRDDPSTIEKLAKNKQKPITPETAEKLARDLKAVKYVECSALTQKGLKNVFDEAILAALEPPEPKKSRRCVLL
# Chain of GTPase HRas (Homo sapiens) (P01112 whole entry, looked up): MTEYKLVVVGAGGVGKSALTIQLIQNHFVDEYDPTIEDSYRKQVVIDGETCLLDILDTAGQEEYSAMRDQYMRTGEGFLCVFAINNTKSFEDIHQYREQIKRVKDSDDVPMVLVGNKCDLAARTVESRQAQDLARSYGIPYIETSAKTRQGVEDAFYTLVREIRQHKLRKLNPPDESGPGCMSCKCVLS
# Chain of AP-2 complex subunit beta (Homo sapiens) (P63010 whole entry, looked up, the tested form may be a part, one chain of several): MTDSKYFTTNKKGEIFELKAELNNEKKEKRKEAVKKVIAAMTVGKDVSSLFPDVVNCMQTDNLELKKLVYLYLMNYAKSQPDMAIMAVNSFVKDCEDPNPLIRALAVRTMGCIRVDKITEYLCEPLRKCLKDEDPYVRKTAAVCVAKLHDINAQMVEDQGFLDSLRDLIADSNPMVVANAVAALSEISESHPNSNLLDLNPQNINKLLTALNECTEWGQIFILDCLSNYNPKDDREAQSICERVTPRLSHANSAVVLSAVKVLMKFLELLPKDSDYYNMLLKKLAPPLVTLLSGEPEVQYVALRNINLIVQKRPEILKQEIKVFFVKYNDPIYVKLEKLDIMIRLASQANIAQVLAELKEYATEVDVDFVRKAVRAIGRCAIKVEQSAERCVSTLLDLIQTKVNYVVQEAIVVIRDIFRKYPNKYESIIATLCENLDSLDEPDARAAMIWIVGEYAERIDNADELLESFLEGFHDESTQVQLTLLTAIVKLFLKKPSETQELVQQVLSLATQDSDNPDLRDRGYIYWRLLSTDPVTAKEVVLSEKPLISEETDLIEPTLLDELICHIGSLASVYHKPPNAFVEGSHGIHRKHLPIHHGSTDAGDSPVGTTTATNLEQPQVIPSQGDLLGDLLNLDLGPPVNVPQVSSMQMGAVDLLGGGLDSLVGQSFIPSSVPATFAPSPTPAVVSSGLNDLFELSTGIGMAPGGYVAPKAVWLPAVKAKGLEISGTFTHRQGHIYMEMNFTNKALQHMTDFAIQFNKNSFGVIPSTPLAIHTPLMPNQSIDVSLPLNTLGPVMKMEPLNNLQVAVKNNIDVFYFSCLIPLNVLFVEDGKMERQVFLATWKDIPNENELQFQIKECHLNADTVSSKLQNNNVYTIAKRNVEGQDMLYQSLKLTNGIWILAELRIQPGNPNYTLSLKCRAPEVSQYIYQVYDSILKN
# Chain of Integrin beta-1 (Homo sapiens) + Integrin alpha-4 (Homo sapiens) (P05556 whole entry, looked up): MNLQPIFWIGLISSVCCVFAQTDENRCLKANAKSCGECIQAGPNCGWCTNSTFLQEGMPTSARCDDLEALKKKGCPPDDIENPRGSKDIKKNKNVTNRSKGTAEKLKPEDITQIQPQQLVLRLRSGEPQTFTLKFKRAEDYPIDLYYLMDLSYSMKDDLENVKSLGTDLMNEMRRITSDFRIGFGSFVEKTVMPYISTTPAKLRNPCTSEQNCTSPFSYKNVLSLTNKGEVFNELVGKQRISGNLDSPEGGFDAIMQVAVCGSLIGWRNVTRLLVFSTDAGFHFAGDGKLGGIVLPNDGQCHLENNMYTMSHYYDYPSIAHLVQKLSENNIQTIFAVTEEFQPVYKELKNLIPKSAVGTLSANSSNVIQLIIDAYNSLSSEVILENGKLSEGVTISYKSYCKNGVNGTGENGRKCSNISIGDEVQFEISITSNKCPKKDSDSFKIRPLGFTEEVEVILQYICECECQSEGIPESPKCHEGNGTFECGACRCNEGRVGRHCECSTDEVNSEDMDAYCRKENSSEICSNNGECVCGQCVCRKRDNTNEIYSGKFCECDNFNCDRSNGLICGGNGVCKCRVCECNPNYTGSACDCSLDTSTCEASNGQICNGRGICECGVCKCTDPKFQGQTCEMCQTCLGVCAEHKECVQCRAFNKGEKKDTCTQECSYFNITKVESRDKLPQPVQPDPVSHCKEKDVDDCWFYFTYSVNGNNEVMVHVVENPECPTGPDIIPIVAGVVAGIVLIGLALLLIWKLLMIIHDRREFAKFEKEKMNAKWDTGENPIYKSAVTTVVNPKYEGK
# Chain of Integrin beta-1 (Homo sapiens) + Integrin alpha-4 (Homo sapiens) (P13612 whole entry, looked up): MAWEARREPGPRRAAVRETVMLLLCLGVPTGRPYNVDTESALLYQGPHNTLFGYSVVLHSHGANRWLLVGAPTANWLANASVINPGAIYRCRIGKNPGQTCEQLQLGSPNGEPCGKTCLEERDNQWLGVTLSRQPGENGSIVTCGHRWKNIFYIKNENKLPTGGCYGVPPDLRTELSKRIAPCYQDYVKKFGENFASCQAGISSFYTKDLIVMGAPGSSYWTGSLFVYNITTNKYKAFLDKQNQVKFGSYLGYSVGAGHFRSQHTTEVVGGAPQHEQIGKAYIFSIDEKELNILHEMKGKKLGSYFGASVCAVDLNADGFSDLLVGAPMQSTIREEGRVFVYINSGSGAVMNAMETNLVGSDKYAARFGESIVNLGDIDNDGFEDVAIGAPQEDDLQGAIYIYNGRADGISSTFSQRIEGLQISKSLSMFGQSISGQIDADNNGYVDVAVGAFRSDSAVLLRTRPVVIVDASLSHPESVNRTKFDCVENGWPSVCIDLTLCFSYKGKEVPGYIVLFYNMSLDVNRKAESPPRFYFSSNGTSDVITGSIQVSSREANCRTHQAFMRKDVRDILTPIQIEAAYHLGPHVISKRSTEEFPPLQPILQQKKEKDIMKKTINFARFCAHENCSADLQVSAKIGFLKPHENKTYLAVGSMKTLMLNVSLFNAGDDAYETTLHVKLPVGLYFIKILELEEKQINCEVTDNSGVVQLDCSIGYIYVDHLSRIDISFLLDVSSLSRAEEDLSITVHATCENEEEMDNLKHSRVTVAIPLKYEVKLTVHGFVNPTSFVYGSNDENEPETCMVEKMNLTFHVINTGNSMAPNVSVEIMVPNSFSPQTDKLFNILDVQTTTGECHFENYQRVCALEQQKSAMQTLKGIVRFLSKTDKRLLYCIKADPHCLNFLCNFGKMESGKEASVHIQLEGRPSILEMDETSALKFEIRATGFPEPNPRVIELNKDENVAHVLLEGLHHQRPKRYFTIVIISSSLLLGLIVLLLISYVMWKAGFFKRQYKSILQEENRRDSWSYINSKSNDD
# Chain of Beta-adrenergic receptor kinase 1 (Homo sapiens) (P25098 whole entry, looked up): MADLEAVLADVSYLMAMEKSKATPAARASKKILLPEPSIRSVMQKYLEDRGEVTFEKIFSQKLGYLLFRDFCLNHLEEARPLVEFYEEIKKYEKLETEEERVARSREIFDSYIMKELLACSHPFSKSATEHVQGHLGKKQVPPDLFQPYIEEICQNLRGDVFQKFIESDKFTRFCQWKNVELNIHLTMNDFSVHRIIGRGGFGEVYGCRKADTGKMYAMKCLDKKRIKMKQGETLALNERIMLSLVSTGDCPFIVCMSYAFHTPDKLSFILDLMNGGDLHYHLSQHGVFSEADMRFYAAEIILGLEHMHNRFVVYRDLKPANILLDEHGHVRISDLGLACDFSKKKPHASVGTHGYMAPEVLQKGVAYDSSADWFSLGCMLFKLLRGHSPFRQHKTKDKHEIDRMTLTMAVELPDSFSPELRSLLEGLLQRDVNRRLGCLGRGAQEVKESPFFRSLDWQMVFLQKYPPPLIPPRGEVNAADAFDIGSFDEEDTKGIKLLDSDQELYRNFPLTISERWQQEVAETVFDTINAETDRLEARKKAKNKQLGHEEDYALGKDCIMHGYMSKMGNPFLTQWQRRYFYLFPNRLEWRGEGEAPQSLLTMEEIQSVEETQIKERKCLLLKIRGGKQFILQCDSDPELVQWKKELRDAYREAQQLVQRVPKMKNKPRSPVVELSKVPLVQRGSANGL
# Chain of ATP-binding cassette sub-family B member 6 (Homo sapiens) (Q9NP58 whole entry, looked up): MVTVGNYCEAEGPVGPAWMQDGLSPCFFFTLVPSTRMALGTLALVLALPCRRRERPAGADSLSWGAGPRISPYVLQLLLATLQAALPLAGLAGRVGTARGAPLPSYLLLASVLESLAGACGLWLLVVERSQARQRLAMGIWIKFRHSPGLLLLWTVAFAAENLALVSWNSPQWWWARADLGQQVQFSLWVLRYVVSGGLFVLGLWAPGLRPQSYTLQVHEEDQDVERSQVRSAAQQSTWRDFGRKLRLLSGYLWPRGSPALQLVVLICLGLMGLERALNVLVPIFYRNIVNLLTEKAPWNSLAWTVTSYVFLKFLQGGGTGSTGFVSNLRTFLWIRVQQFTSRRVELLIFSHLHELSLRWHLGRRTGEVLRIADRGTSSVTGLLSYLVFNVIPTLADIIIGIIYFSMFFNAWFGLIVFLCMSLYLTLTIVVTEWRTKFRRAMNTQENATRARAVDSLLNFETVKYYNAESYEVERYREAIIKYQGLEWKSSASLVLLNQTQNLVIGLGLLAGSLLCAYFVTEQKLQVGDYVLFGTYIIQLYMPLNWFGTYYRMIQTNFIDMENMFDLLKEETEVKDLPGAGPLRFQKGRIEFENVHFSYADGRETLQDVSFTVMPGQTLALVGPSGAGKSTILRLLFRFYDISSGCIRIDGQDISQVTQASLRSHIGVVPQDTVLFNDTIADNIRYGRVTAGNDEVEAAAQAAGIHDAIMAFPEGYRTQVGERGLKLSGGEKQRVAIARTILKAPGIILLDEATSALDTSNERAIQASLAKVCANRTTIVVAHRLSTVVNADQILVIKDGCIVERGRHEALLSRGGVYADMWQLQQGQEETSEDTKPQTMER
smiles,measurement,setting,value
COc1cc2c(cc1OC)-c1cc(NC3CCCCCC3)nc(=O)n1CC2,outcome,[1],inactive
same,"fluorescence, percent of control (lower = inhibition)",[2],34.3%
same,"GTP binding, percent of control",[3],69.8%
same,outcome,[4],inactive
same,"GTP binding signal, raw median fluorescence (lower = inhibition) (MCF (arbitrary fluorescence units))",[5],145
same,outcome,[6],inactive
same,percent of DMSO control GFP,[7],100% (inactive)
same,GFP response vs DMSO,[8],100% (inactive)
same,percent response of DMSO control,[9],109% (inactive)
same,GFP response vs DMSO,[10],94.7% (inactive)
same,"GFP response, % of DMSO",[11],95.9% (inactive)
same,double positive events,[12],62.4%
same,vesicle binding response,[12],601% (inactive)
same,inhibition,[13],-22.2% (inactive)
same,superoxide response (% of plate),[14],98.3% (inactive)
same,aptamer binding inhibition,[15],0% (inactive)
same,response,[16],-1.14% (inactive)
same,inhibition,[17],17% (inactive)
same,response,[18],-1.05% (inactive)
same,binding (% of control),[19],107% (inactive)
same,efflux inhibition (fraction of control),[20],0.21 (inactive)
same,inhibition,[21],-6% (inactive)
same,differentiation response,[22],7.09% (inactive)
COc1cc(/C=N/Nc2nnc3c(n2)[nH]c2ccccc23)ccc1O,outcome,[1],inactive
same,"fluorescence, percent of control (lower = inhibition)",[2],33.9%
same,"GTP binding, percent of control",[3],79.1%
same,outcome,[4],inactive
same,outcome,[6],inactive
Oc1ccc2ccccc2c1/C=N/Nc1nnc(-c2ncc[nH]2)c2ccccc12,outcome,[1],inactive
same,"fluorescence, percent of control (lower = inhibition)",[2],44%
same,"GTP binding, percent of control",[3],59.7%
same,outcome,[4],inactive
same,"GTP binding signal, raw median fluorescence (lower = inhibition) (MCF (arbitrary fluorescence units))",[5],138
same,outcome,[6],inactive
same,GFP response vs DMSO,[23],108% (inactive)
same,GFP response vs DMSO,[23]; [28],91.9%
same,GFP response vs DMSO,[23]; [29],108%
same,GFP response relative to DMSO,[24],123% (inactive)
same,GFP response relative to DMSO,[24]; measured here: daughter cell gate response,119%
same,GFP response relative to DMSO,[24]; measured here: mother cell gate response,128%
same,GFP response vs DMSO,[25],137% (inactive)
same,"GFP response, % of DMSO",[26],95.9% (inactive)
same,"GFP response, % of DMSO",[27],162% (active)
same,"GFP response, % of DMSO",[27]; [28],114%
same,"GFP response, % of DMSO",[27]; [29],205%
Cc1ccccc1OCCn1cc(C(=O)O)c2c(C)cccc21,outcome,[1],inactive
same,"fluorescence, percent of control (lower = inhibition)",[2],53%
same,"GTP binding, percent of control",[3],176%
same,outcome,[4],inactive
same,"GTP binding signal, raw median fluorescence (lower = inhibition) (MCF (arbitrary fluorescence units))",[5],55.6
same,outcome,[6],inactive
